Screening results deposited in PubChem by National Center for Advancing Translational Sciences (NCATS).
Many of the other results were omitted from the sample, so hits are more common in it than they were.
KDM5B inh = KDM5B demethylase inhibition | Q9UGL1 | KDM5B demethylase, FDH-coupled NADH fluorescence (FDH is formaldehyde dehydrogenase) | Potency, µM (doses to about 57.7 µM), actives largely listed as inhibitors | hit rate 2.6% among 220,000; active = well fitted inhibition curve with a large enough effect; also: 0% is about no effect; nearly all actives have a fitted effect of over 70% in size
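Coupled FDH/NAD⁺ fluorescence readout. KDM5BΔAP 200 nM final; compound titration, 10 min RT preincubation; substrate mix 12.5 µM H3K4me3, 25 µM 2-OG, 50 µM Fe(II), 100 µM ascorbate, 0.25 mM NAD⁺, 0.25 U/mL FDH; ΔRFU over 30 min.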
* marks the source's active call; other numbers are inactive results; i = inactive. Potency is read from the fitted curve at half-maximal effect.

SMILES	KDM5B inh
COCCn1ccc2nc3ncnn3c(-c3ccccc3)c2c1=O	i
CC1=C(c2ccc(C(C)C)cc2)S(=O)(=O)N=C1N1CCC(C(=O)NC2CCCC2)CC1	i
COCc1ccccc1NS(=O)(=O)c1cc(C(=O)O)cc2c1CCC2	i
CCN(CC)S(=O)(=O)c1ccc2oc(SC(C(=O)NC3CC3)c3ccccc3)nc2c1 (stereo not given)	i
CSc1ncc(C(=O)N2CCN(c3ccc(F)cc3)CC2)c(C)n1	i
O=C(NCc1cccs1)c1ccc2nccn2c1	35.5µM*
O=C(NCc1nnc2c(-c3nc(C4CC4)no3)cccn12)C1CCCC1	28.2µM*
CNC(=O)[C@@H]1CN(C(=O)Cn2cc(C)cn2)C[C@H]1COC	i
CCN(Cc1cnn(CC)c1)C(=O)c1c(C)oc2c1CN(Cc1ccc(F)cc1)CC2	i
O=c1[nH]nc(SCc2nc(-c3ccccc3Cl)no2)n2nc(-c3ccco3)cc12	i
COc1ccc2c(c1)c(C(C(=O)O)N1C[C@H](C)C[C@H](C)C1)cn2CC(=O)O (stereo not given in full)	i
O=c1oc2ccc([N+](=O)[O-])cc2cc1-c1csc(Nc2ccccc2)n1	i
CCC1=C(C(=O)OC)C(c2cccc(C)c2)N2C(CC(=O)NCC3CC3)=CSC2=N1 (stereo not given)	i
Cc1cc2[nH]cnc2c(NC(=O)CCc2cc3n(n2)CCNC3)c1C	i
CCNC(=O)N1CCCN(S(=O)(=O)c2ccccc2)CCC(=O)NCC1	i
CC(=O)NCc1ccc(C(=O)CCl)o1	i
O=C(c1nc(-c2ccc(Cl)cc2)c2ccccn12)N1CCOCC1	39.8µM*
Cc1cccc(-n2nc(-c3c(C)nc4scc(CC(=O)NC(C)C)n4c3=O)cc2C)c1C	25.1µM*
COc1ccc2[nH]c3c(c2c1)CCN(C)C31CCN(C(=O)c2cn(C)cn2)CC1	25.1µM*
CC(C)NC(=O)c1cc(Cl)ccc1Cl	i
O=C(O)C[C@@H]1CCN(S(=O)(=O)c2cccs2)C[C@@H]1CC1=NCCc2ccccc21	i
N#Cc1ccc(-c2cccnc2)nc1SCC(=O)c1ccccc1	i
CCc1noc(-c2ccn3c(CNC(=O)C4CCCC4)nnc3c2)n1	i
Cc1ccc(C(=O)CC(C(=O)O)c2c[nH]c3ccccc23)cc1 (stereo not given)	i
O=C1NC2(CCCN([S+](=O)([O-])c3cccc(C(F)(F)F)c3)C2)COc2ccccc21 (stereo not given)	35.5µM*
SMILES	KDM5B inh
CC1(C(=O)NCCOc2ccccc2)CCCc2cnc(Nc3cccnc3)nc21 (stereo not given)	i
N#Cc1cccc(CN2CCC[C@H]2c2nc(-c3ccc(OC4CCCCC4)nc3)no2)c1	i
O=C(NC1CC(c2nnc(CO)n2C2CC2)C1)c1nc2ccccc2[nH]1 (stereo not given)	31.6µM*
Cc1oc2cc(OC(=O)c3ccccc3)ccc2c(=O)c1-c1ccccc1	i
CCCCn1cnc2c1c(=O)n(CC(=O)Nc1cccc(Cl)c1)c(=O)n2CCCC	i
COc1cc(/C=N/OC(=O)c2ccc(C(F)(F)F)cc2)ccc1OCc1ccccc1	i
Cc1c(-c2ccccc2F)[nH]c2ccc(CNC(=O)CCN3CCCC3=O)cc12	28.2µM*
CC(C)CNC(=O)c1ccc2c(c1)NC(C)(COCC1CC1)CO2 (stereo not given)	39.8µM*
COCC1CN(C(=O)CC2=CCCCC2)CC12CCNCC2 (stereo not given)	i
CC(NC(=O)c1cc2n(n1)CC(c1ccc(Cl)cc1)OC2)c1ccccc1 (stereo not given)	i
CCc1nc(-c2c3n(c(=O)n(CC(=O)Nc4cccc(C#N)c4)c2=O)CCCCC3)no1	i
COc1ccc(-c2c(C)nn3c(-c4ccccc4)cc(C)nc23)cc1OC	i
CS(=O)(=O)Nc1ccc(C2(C(=O)NCCN3CCCCC3)CCCCC2)cc1	i
COc1cccc(C2CC(=O)Nc3c(C(=O)O)cn(-c4cccc(Cl)c4)c32)c1OC (stereo not given)	i
O=C(CSc1nc(CN2CCOCC2)nc2ccccc12)NC1CC1	i
COc1ccc(CN(C(=O)c2ccco2)c2ccc(CC(=O)NC(C)c3ccccc3)cc2)cc1 (stereo not given)	i
N#Cc1cccc(-c2ccnc(N[C@H]3CO[C@H]4[C@@H]3OC[C@H]4OC(=O)Nc3cccc(C(F)(F)F)c3)n2)c1	i
Cc1cccc(C(C)C)c1NC(=O)c1ccc(CSc2ccccc2)cc1	i
COc1ccc(OC)c(CN2CCNc3cnc(OCc4cccnc4)cc3C2)c1	39.8µM*
O=C(c1nc(-c2cc(Cl)cc(Cl)c2)c2ccccn12)N1CCN(c2ncccn2)CC1	i
COc1ccc(-c2nc(C(=O)N3CCOCC3)n3ccccc23)cc1	39.8µM*
CCOc1ccc(-c2cc3c(=O)n(CC(=O)Nc4cc(F)ccc4C)ccn3n2)cc1	i
Cc1cccc(-n2nnnc2SCC(=O)N(C)c2ccccc2C(=O)NCc2ccco2)c1C	i
COc1ccccc1-c1nc2nccc(-c3cc(OC)c(OC)c(OC)c3)n2n1	25.1µM*
Cc1noc(C)c1CS(=O)(=O)c1ccc(F)cc1	i
CC(=O)N1CC2(CCCN(CC3CC3)C2)Cc2ccccc21 (stereo not given)	i
CCC1(CC)CC1C(=O)N1CCc2onc(-c3cccc(F)c3)c2C1 (stereo not given)	i
